# “And” between values parts separate entries of the source, which are not always exact repeats. Equal entries are not always repeated. Unmarked numbers belong to inactive results. Results filed as inconclusive are left out. The source made the active and inactive calls. Unless noted, the call rests on the fitted dose curve; in most records, active means well fitted curve in the direction sought with a large enough effect in the repeat runs; inconclusive means weak or mixed curves; inactive means no such curve, though single readings can be large; an effect the other way counts as inactive or inconclusive.
# What was measured:
# [1] = molecular target: T1, Hexokinase-4 (Homo sapiens) + Glucokinase regulatory protein (Homo sapiens) (UniProt P35557+Q14397); test: qHTS assay for inhibitors of recombinant human GCK-GKRP interaction: Diaphorase-coupled assay (AID 743205; active means well fitted curve in the direction sought with a large enough effect; an effect the other way counts as inactive or inconclusive)
# T1 sequence (P35557 whole entry, looked up): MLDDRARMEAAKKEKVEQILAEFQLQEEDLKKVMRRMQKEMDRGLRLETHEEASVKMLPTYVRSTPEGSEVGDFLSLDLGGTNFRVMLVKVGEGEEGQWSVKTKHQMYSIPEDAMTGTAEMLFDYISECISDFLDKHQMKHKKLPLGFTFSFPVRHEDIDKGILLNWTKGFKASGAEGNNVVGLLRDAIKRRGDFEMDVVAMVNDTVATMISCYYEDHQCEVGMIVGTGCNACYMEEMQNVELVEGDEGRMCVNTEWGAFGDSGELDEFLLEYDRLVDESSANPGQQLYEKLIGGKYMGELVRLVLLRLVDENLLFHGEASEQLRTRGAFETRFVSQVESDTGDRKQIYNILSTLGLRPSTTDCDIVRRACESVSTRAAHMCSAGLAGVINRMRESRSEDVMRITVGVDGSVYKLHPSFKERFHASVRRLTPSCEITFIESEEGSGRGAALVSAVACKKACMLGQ
# T1 sequence (Q14397 whole entry, looked up): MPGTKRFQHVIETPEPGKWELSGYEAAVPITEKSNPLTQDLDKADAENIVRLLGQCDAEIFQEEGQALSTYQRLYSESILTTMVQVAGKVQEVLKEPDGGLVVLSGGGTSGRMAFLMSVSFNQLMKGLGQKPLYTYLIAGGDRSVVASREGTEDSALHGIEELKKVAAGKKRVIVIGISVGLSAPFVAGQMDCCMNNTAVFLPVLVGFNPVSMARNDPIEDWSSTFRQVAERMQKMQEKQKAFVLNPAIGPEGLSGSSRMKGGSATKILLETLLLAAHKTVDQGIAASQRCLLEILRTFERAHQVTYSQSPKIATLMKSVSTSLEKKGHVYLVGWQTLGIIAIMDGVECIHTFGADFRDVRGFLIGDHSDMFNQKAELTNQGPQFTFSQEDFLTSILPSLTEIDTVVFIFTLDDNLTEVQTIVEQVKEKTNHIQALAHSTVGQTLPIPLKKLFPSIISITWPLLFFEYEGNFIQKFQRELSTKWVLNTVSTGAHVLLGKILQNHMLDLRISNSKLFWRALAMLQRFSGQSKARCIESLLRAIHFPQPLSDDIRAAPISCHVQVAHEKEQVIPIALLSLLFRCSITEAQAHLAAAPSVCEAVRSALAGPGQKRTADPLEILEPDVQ
# In short: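 Signal derives from resorufin generated by diaphorase, linked to GCK turnover of glucose (5 mM) and ATP (0.4 mM). Enzyme complex was added after a 20-minute compound preincubation and monitored for 30 minutes.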
# [2] = qHTS Assay for Identifying Gametocytocidal Compounds (AID 743244; active means well fitted curve in the direction sought with a large enough effect; an effect the other way counts as inactive or inconclusive; further: potency means the concentration at half of the fitted maximal effect;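 on max response: on the % scale 0 is the no-effect control and ±100 the full control effect; actives lower the fluorescent signal which means gametocytes are killed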); settings: P. falciparum 3D7 stage III-V gametocytes, alamarBlue, 72 h; max response: hits give low values
# In short: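 Stage III-V P. falciparum 3D7 gametocytes, 20,000 per well, were exposed to compounds for 72 h at 37C, 5% CO2. AlamarBlue was then added for 24 h and viability was read as fluorescence at Ex 525/Em 598 nm.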
# [3] = qHTS assay for small molecule agonists of the antioxidant response element (ARE) signaling pathway measured by Nrf2-dependant transcriptional activity (AID 720636); further: % of control where 0% means no effect
# In short: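 Quantitative HTS format in HepG2 cells stably expressing an ARE-luciferase reporter; 16 hr compound treatment at 37 C, luciferase signal detected with ONE-Glo.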
# [4] = qHTS assay for small molecule agonists of the antioxidant response element (ARE) signaling pathway measured by Nrf2-dependant transcriptional activity - cell viability counter screen (AID 720653); settings: ARE-bla HepG2 viability, CellTiter-Glo ATP luminescence, 16 h; hits give low values; further: on the % scale 0 is the no-effect control and ±100 the full control effect
# In short: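 ARE-bla HepG2 cells (2,000/well) rested 5 hrs at 37C/5% CO2, then exposed to compounds in DMSO for 16 hrs. Viability was read in the same wells as intracellular ATP by luminescence, 30 min at room temperature after reagent addition.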
# [5] = qHTS assay for small molecule antagonists of the retinoid-related orphan receptor gamma (ROR-gamma) signaling pathway - cell viability counter screen (AID 720652);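 further: compound exposure lasted 16 hr before ATP read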; further: potency means the concentration at half of the fitted maximal effect
# In short: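 Cytotoxicity is quantified via intracellular ATP (CellTiter-Glo luminescence) in doxycycline-induced CHO ROR response element-luciferase reporter cells treated with compound for 16 hr at 37 C, 5% CO2.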
# [6] = qHTS for compounds that reverse cellular toxicity of Amyloid beta (A-beta) peptide in yeast: LOPAC Validation Assay (AID 720559; active means well fitted curve in the direction sought with a large enough effect; an effect the other way counts as inactive or inconclusive;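 further: plate controls were DMSO for no effect and equimolar ferric chloride plus clioquinol rescue for full effect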)
# In short: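 Here, A-beta-toxic yeast grow with test compounds at 30 C for 48 hr before optical density at 600 nm is recorded; data are normalized against DMSO and the FeCl3-clioquinol control.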
# [7] = qHTS for Activators of Parkin Expression: LOPAC Validation Assay (NLuc Reporter) (AID 720572; active means well fitted curve in the direction sought with a large enough effect; an effect the other way counts as inactive or inconclusive; further: potency means the concentration at half of the fitted maximal effect)
# In short: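 Neuronal line stably carrying a FLuc/NLuc coincidence reporter under the Parkin promoter, seeded 24 h, then dosed in 7-point series for 24 h at 37 C. NLuc luminescence read after FLuc; normalized to DMSO and positive control (100%).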
# [8] = qHTS for Activators of Parkin Expression: LOPAC Validation Assay (FLuc Reporter) (AID 720573; active means well fitted curve in the direction sought with a large enough effect; an effect the other way counts as inactive or inconclusive;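 further: 0% = DMSO and 100% = positive control compounds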)
# In short: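 Readout is FLuc luminescence from neuronal reporter cells (Parkin promoter, FLuc plus NLuc) after 24 h compound exposure in dose response. Values normalized to neutral DMSO and positive-control compounds.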
# [9] = molecular target: T1, Hexokinase-4 (Homo sapiens) + Glucokinase regulatory protein (Homo sapiens); test: qHTS assay for inhibitors of recombinant human GCK-GKRP interaction: ADP-Glo assay (AID 743206; active means well fitted curve in the direction sought with a large enough effect; an effect the other way counts as inactive or inconclusive;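 further: plate controls were DMSO plus enzyme for no effect and no enzyme for full effect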)
# In short: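 GST-GCK and FLAG-GKRP (15 nM each in the dispensed mix, with 2 uM S6P) react with 0.4 mM ATP and 5 mM glucose (final) in Hepes pH 7.6 for 60 min at room temperature. ADP is measured by ADP-Glo luminescence.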
# [10] = molecular target: T1, Hexokinase-4 (Homo sapiens) + Glucokinase regulatory protein (Homo sapiens); test: qHTS assay for inhibitors of recombinant human GCK-GKRP interaction: HTRF assay (AID 743207; active means well fitted curve in the direction sought with a large enough effect; an effect the other way counts as inactive or inconclusive;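 further: 0% = DMSO with GCK present and -100% = DMSO wells lacking GCK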)
# Excerpt: Glucokinase (GCK) is a glucose sensor in hepatocytes and pancreatic beta-cells. Hepatic GCK is regulated by glucokinase regulatory protein (GKRP), which is predominantly localized to the liver. GKRP binds to GCK inhibiting its activity in the fasting state while in the presence of glucose the GKRP is displaced. There is an additional layer of regulation by fructose 1-phosphate and fructose 6-phosphate, which inhibit and enhance the GCK-GKRP interaction, respectively. GCK plays a role in glucose homeostasis and there is an interest in the development of strategies to activate GCK to lower blood glucose levels in type 2 diabetes. To date the majority of effort has focused on direct activation of GCK and the assays developed herein look to activate GCK by inhibiting its binding to GKRP. A compound that inhibits the interaction of GCK with GKRP could be important for the treatment of diabetes and can also be used as a tool compound to further elucidate GCK-GKRP biology. To that end, we have developed an HTS biochemical assay using HTRF technology for to interrogate the GCK-GKRP interaction. This assay was screened against a small compound library to look for modulators of activity.
# 3 uL of 5 nM GST-GCK and 5 nM FLAG-GKRP proteins with 2 uM S6P (columns 1-2, 4-48; Millipore, Billerica, MA) are dispensed into Greiner, white solid-bottom 1536-well assay plates; columns 3 receive buffer without GCK as a control for maximum inhibition. Buffer contains 2 mM MgCl2, 25 mM KCl, 25 mM Hepes, 1 mM DTT, 0.1% Tween 20 and 0.025% BSA and the pH was adjusted to 7.1. Compounds (23 nL) are then transferred via Kalypsys pin tool equipped with 1536-pin array (10 nL slotted pins, V&P Scientific, San Diego, CA). The library compounds are in columns 5-48 and columns 1-4 serve as controls with DMSO in columns 1 and 3 and 26 mM 1:1.5 fold serial of gluckokinase activator (GKA-EMD) in column 2 and 26 mM of the glucokinase activator (GKA-EMD) in column 4. Following addition of compound, 1 uL of detection antibodies (anti-Flag XL 665 and anti-GST K in reconstitution buffer from Cisbio, Bedford, MA; 0.7 ng/well and 0.0945 ng/well, respectively) is added, and the mixture is allowed to equilibrate for 60 minutes at room temperature. Data are normalized to DMSO-treated control columns with (maximum signal) and without (minimum signal) enzyme. Plates were read on an Envision plate reader (PerkinElmer, Shelton, CT, USA) with excitation at 320 nm and dual-wavelength detection at the Fret donor wavelength (615 nm) and the FRET acceptor wavelength (665 nm).
smiles,measurement,setting,value
CCOC(=O)Nc1ccc(NCc2ccc(F)cc2)nc1N,outcome,[1],inactive
same,Potency,[2],3.55 µM (active)
O=C(NC(=O)c1c(F)cccc1F)Nc1cc(Cl)c(OC(F)(F)C(F)C(F)(F)F)cc1Cl (stereo not drawn),Potency,[3],inactive
same,max response,[4],-21.7%
same,max response,[2],13.1%
Cc1ccc(N=CN(C)C=Nc2ccc(C)cc2C)c(C)c1,Potency,[3],inactive
same,max response,[4],-11.3%
same,max response,[2],9.43%
Oc1c(Br)cc(Br)cc1Br,Potency,[3],inactive
same,Potency,[5],inactive
same,max response,[4],-5.17% and -2.6%
same,max response,[2],-0.35%
O=c1n(Cl)c(=O)n(Cl)c(=O)n1Cl,Potency,[3],inactive
same,max response,[4],-3.02%
same,max response,[2],-4.5%
COc1ccc(C(=O)N2CCCC2=O)cc1,outcome,[6],inactive
same,Potency,[7],inactive
same,outcome,[8],inactive
same,outcome,[1],inactive
same,outcome,[9],inactive
same,outcome,[10],inactive
same,max response,[2],-3.61% and 29.8%
COP(=O)(OC)C(O)C(Cl)(Cl)Cl (stereo not drawn),max response,[4],-9.64%
CC[n+]1c(-c2ccccc2)c2cc(N)ccc2c2ccc(N)cc21,Potency,[3],inactive
same,Potency,[5],inactive
same,max response,[4],-16.8%
same,Potency,[2],1.41 µM (active) and 6.31 µM (active)
CCOP(=S)(OCC)O/N=C(\C#N)c1ccccc1,max response,[4],4.22%
same,max response,[2],-3.66%
COCC(=O)N(c1c(C)cccc1C)C(C)C(=O)OC (stereo not drawn),Potency,[3],inactive
same,max response,[4],-4.71%
same,max response,[2],-6.72%
C[C@@H]1C[C@@H]([C@H](O)CC2CC(=O)NC(=O)C2)C(=O)[C@@H](C)C1,Potency,[3],inactive
same,Potency,[5],inactive
same,max response,[4],15.1% and 0.954% and 3.58%
same,Potency,[2],2.82 µM (active)
CCCCCCCCCCCCCCCC[n+]1ccccc1,Potency,[3],inactive
same,Potency,[2],7.08 µM (active)
C=CCOC(Cn1ccnc1)c1ccc(Cl)cc1Cl (stereo not drawn),Potency,[3],inactive
same,max response,[4],-15.2% and -7.32%
COC(=O)C1=CCCN(C)C1,outcome,[6],inactive
same,Potency,[7],inactive
same,outcome,[8],inactive
same,outcome,[1],inactive
same,outcome,[9],inactive
same,outcome,[10],inactive
same,max response,[2],7.57% and 6.37%
COC(=O)C1=C(C)NC(C)=C(C(=O)OC)C1c1ccccc1[N+](=O)[O-],Potency,[7],23.1 µM (active)
O=C(CCl)c1ccc(Cl)cc1Cl,Potency,[5],21.1 µM (active)
same,max response,[2],14.5% and 7.69%
CNC(=O)Oc1cccc2ccccc12,Potency,[5],inactive
same,max response,[4],6.76% and -21.4%
same,Potency,[2],35.5 µM (active)
